Structures are written as SMILES. This is one part of the list. Active and inactive are the calls of the source.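 The calls were made as follows, unless noted: active = rise or fall in signal beyond 3 SD of buffer-only wells in both replicate plates, either sign; inactive = the rest.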

Sequence of Short transient receptor potential channel 4 (Mus musculus) (Q9QUQ5 whole entry, looked up): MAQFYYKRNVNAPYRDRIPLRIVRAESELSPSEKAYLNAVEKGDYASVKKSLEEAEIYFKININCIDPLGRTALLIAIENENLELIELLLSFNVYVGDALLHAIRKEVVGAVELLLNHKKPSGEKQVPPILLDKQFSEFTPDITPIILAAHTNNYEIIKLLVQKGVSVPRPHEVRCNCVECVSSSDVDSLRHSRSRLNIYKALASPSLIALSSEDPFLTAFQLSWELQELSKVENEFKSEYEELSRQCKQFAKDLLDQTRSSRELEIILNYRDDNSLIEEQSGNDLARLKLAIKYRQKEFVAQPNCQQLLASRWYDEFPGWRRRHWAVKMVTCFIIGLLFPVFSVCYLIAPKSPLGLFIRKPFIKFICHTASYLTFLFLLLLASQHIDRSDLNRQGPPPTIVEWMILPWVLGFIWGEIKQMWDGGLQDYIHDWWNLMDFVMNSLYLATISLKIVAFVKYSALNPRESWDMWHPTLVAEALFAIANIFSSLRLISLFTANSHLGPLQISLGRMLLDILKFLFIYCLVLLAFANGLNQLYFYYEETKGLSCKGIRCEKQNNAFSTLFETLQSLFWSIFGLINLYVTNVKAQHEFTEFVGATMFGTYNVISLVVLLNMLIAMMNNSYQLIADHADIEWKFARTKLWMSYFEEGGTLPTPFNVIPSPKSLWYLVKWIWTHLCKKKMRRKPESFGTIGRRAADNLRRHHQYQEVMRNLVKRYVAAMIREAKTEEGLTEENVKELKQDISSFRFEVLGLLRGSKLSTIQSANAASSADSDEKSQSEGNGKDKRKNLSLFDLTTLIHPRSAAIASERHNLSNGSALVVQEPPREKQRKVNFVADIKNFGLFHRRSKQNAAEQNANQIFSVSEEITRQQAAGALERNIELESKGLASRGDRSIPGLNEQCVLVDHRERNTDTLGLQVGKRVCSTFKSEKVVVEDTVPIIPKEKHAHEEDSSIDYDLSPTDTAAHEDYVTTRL

The first test addresses Short transient receptor potential channel 4 (Mus musculus) (UniProt Q9QUQ5). Briefly: DAMGO-gated TRPC4 membrane potential modulation – cell-based, second specificity screen, HEK293 TRPC4/mu-opioid, selectivity assay for TRPC6 inhibitor project, confirmation (AID 2776;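 active = compounds whose fluorescence signal differed from control wells by over 3 SD, either direction, in both duplicate plates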). Conditions: HEK293 TRPC4/MOR, membrane potential dye fluorescence, at 10 µM, channel activated by saturating DAMGO dose; active compounds read high.
`N=c1c2c(-c3ccccc3)c(-c3ccccc3)n(Cc3ccccc3)c2ncn1CCCO`: the result was inactive.

With `Cc1cc2oc3ccc(NCCC4CCCN4C)cc3c(=O)c2cc1C` (stereo not drawn), the inhibition was 63% (active).

As for `Cc1ccc2nc(C)c3c(c2c1)N(c1ccccc1)CC3`, the inhibition is 32% (active).

On to `O=C(NC(Nc1nc2ccc([N+](=O)[O-])cc2s1)(C(F)(F)F)C(F)(F)F)c1ccccc1`, for which the inhibition was 45% (active).

The next test concerns transient receptor potential cation channel C4 (TRPC4), mouse. Briefly: membrane potential change in TRPC4 cells – cell-based, HEK293 TRPC4/mu-opioid, membrane potential dye, selectivity assay for TRPC6 inhibitor project, confirmation (AID 2777).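 Also: integrated kinetic ratio of fluorescence range over baseline.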 The conditions noted are these: membrane potential fluorescence, at 10 µM.
For the compound `N=c1c2c(-c3ccccc3)c(-c3ccccc3)n(Cc3ccccc3)c2ncn1CCCO`, the outcome was inactive.

For the compound `Cc1cc2oc3ccc(NCCC4CCCN4C)cc3c(=O)c2cc1C` (stereo not drawn), the activity change, negative = inhibition was 8.34% (active).

Take `Cc1ccc2nc(C)c3c(c2c1)N(c1ccccc1)CC3`: the result was inactive.

For the compound `O=C(NC(Nc1nc2ccc([N+](=O)[O-])cc2s1)(C(F)(F)F)C(F)(F)F)c1ccccc1`, the activity change, negative = inhibition is 60.8% (active).

Test system in the next test: not listed separately
The test can be described thus: parental HEK293 depolarization signal interference – cell-based, second counter screen, counter-screen for TRPC6 inhibitor project, confirmation (AID 2779;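 active = membrane potential signal moving either way by over 3 SD of the maximum-effect control, in both duplicate plates, meaning non-specific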). Conditions: parental HEK293 membrane potential dye fluorescence; at 10 µM; maximal acetylcholine challenge after compound addition.
For `N=c1c2c(-c3ccccc3)c(-c3ccccc3)n(Cc3ccccc3)c2ncn1CCCO`, the result was inactive.

Consider `Cc1cc2oc3ccc(NCCC4CCCN4C)cc3c(=O)c2cc1C` (stereo not drawn), for which the result was inactive.

For `Cc1ccc2nc(C)c3c(c2c1)N(c1ccccc1)CC3`, the result was inactive.

Consider `O=C(NC(Nc1nc2ccc([N+](=O)[O-])cc2s1)(C(F)(F)F)C(F)(F)F)c1ccccc1`, for which the outcome was inactive.

Test system in a further test: not listed separately
Briefly: nonspecific voltage dye signal in HEK293 – cell-based, parental HEK293, counter-screen for TRPC6 inhibitor project, confirmation (AID 2780;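 active = membrane potential signal shifting up or down by more than 3 SD of buffer-only wells, on both duplicate plates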;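 as to membrane potential signal change: plate controls were buffer EC0 wells for no effect and acetylcholine ECmax wells for full effect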). The conditions noted are these: parental HEK293 membrane potential dye fluorescence; at 10 µM.
Regarding `N=c1c2c(-c3ccccc3)c(-c3ccccc3)n(Cc3ccccc3)c2ncn1CCCO`, the result was inactive.

For `Cc1cc2oc3ccc(NCCC4CCCN4C)cc3c(=O)c2cc1C` (stereo not drawn), the membrane potential signal change is 5.47% (active).

Consider `Cc1ccc2nc(C)c3c(c2c1)N(c1ccccc1)CC3`, for which the membrane potential signal change is -212% (active).

Take `O=C(NC(Nc1nc2ccc([N+](=O)[O-])cc2s1)(C(F)(F)F)C(F)(F)F)c1ccccc1`: the membrane potential signal change was 36.6% (active).

The target of a further test is Short transient receptor potential channel 6 (Mus musculus) (UniProt Q61143). Briefly: blockers of TRPC6 cation channel activity – HEK293 cells, membrane potential dye, duplicate, confirmation (AID 488960;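 active = fluorescence ratio falls more than 5 SD below the full-stimulation control mean, in both duplicate runs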;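 as to inhibition: integrated fluorescence ratio of peak minus minimum over baseline after agonist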). Conditions: ACh-evoked depolarization, at 10 µM; active compounds read high.
Sequence of Short transient receptor potential channel 6 (Mus musculus) (Q61143 whole entry, looked up): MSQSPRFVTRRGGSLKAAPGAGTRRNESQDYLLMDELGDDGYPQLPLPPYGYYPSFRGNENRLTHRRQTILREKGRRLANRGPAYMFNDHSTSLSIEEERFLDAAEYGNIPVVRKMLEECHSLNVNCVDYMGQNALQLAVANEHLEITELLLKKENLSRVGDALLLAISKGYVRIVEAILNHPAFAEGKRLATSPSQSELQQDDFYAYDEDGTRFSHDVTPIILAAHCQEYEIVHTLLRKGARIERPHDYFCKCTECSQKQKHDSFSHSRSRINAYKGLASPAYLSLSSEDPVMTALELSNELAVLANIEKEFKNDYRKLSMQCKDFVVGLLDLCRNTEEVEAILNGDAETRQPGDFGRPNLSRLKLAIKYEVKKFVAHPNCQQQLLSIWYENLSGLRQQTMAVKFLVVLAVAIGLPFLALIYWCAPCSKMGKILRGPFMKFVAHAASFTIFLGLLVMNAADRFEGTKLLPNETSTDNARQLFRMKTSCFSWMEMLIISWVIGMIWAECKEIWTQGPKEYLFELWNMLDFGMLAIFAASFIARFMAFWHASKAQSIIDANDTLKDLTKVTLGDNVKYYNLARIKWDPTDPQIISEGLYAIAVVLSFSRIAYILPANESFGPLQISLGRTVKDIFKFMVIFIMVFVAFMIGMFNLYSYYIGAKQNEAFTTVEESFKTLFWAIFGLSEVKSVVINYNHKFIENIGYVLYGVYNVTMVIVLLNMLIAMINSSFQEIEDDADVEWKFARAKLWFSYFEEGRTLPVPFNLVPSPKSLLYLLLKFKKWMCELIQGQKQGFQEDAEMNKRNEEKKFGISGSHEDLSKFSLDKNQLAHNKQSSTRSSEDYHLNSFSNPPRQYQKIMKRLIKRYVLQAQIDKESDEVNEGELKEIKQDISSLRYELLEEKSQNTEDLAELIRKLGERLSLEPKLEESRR
As for `N=c1c2c(-c3ccccc3)c(-c3ccccc3)n(Cc3ccccc3)c2ncn1CCCO`, the compound was classed as inactive.

For the compound `Cc1cc2oc3ccc(NCCC4CCCN4C)cc3c(=O)c2cc1C` (stereo not drawn), the outcome was inactive.

Consider `Cc1ccc2nc(C)c3c(c2c1)N(c1ccccc1)CC3`, for which the call was inactive.

In the case of `O=C(NC(Nc1nc2ccc([N+](=O)[O-])cc2s1)(C(F)(F)F)C(F)(F)F)c1ccccc1`, the inhibition was 93.7% (active).

A further test has the same target. The test can be described thus: mouse TRPC6 channel activators, confirmation, HEK293 cells, membrane potential dye, duplicate (AID 488961;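 active = ratio signal rise beyond 5 SD above unstimulated control wells' mean, seen in both duplicate runs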). Conditions: HEK293-TRPC6 membrane potential dye fluorescence, FDSS, at 10 µM; active compounds read high.
`N=c1c2c(-c3ccccc3)c(-c3ccccc3)n(Cc3ccccc3)c2ncn1CCCO`: the result was inactive.

On to `Cc1cc2oc3ccc(NCCC4CCCN4C)cc3c(=O)c2cc1C` (stereo not drawn), for which the compound was called inactive.

`Cc1ccc2nc(C)c3c(c2c1)N(c1ccccc1)CC3`: the compound was classed as inactive.

For the origin of these results see PubChem BioAssay.
